D1 agonist: activates the human D1 dopamine receptor. hit rate 1% among 360,000. P21728. activation, % at 2 µM. HEK293 T-REx D1 cells, calcium flux, agonist mode; further: 0% is about no effect
Target sequence (P21728 whole entry, looked up): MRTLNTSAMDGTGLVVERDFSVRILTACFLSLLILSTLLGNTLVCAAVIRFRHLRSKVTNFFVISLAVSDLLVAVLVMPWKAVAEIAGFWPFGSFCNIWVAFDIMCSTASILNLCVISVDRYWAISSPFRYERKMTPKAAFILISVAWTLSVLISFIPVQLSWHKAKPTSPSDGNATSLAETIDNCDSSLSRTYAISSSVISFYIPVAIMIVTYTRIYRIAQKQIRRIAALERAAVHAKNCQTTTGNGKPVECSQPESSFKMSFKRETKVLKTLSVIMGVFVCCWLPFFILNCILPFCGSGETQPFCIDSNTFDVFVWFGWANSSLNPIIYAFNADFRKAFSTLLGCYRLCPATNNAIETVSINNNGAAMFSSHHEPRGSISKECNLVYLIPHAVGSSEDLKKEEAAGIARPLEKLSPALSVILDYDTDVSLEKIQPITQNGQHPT
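Agonism was scored from calcium flux recorded over 180 s (1 read/s) after pintool compound addition, following a 10-cycle baseline. Cells were inducible force-coupled HEK293 TREx D1, plated overnight at 30 C and loaded with no-wash calcium dye.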
D1 antag: blocks dopamine activation of the human D1 receptor; P21728; HEK293 TREx D1 cells, calcium flux, dopamine EC80; stronger effect = lower value; hit rate 3.2% among 360,000; activity change, negative = inhibition, % at 10 µM; in the data active means activity change below about -30%; further: on the % scale 0 is the no-effect control and ±100 the full control effect
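Tetracycline-induced HEK293 T-REx cells with force-coupled D1 receptor were loaded with a no-wash calcium dye. Compound was added after a 10 s baseline and read kinetically for 180 s; EC80 dopamine was then added and calcium flux followed another 180 s.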
TRHR PAM: TRH receptor (human) allosteric enhancement; enhancement, % at 2 µM; TRHR cells, fluo-8 calcium fluorescence, EC20 TRH enhancement; hit rate 0.66% among 360,000; P34981; in the data active means enhancement above about 30%; further: 0% is about no effect
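Enhancer read-out: after compound pinning and an initial kinetic agonist-mode read, an EC20 of TRH (10 nM final) was injected and fluo-8 calcium signal (Ex 480/Em 530) followed at 1 s/cycle for 100 cycles in TRHR-expressing cells.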
USP1 inh: USP1/UAF1 (human) deubiquitinase inhibition. Potency, µM (doses to about 57.1 µM), inactives show at the highest dose activity change, negative = inhibition, most hits filed as inhibitors. hit rate 0.23% among 390,000. O94782. recombinant USP1/UAF1, Ub-Rhodamine cleavage fluorescence; active means well fitted inhibition curve with a large enough effect; inconclusive means small, poorly fitted or top-dose-only effect; inactive means no such curve, though single readings can be large or run the other way; further: potency means the concentration at half of the fitted maximal effect; on the % scale 0 is the no-effect control and ±100 the full control effect; nearly all actives have a fitted effect of over 60% in size
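High-throughput fluorogenic screen: 1nM USP1/UAF1 complex, Ub-Rho substrate 150nM final, 50mM HEPES pH 7.8 with 0.5mM EDTA, 0.1 mg/ml BSA, 1mM TCEP and 0.01% Tween-20.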
TRHR ag: agonists of human TRH receptor | AID 493084 | activation, % at 2 µM | P34981 | hit rate 0.18% among 360,000 | TRHR cells, calcium flux fluo-8, FDSS agonist mode; further: 0% is about no effect
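In this calcium-flux screen, cells bearing human TRHR are dye-loaded with fluo-8, baselined for 10 cycles, then exposed to library compounds; positive kinetic calcium responses during the agonist phase mark hits, with TRH as control.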
D1 PAM: enhances dopamine response at the human D1 receptor; HEK293 TREx D1 cells, calcium flux, dopamine EC20 potentiation; potentiation, % at 10 µM; hit rate 0.036% among 360,000; AID 504651; in the data active means potentiation above about 30%; further: 0% is about no effect
* marks the source's active call; other numbers are inactive results; ? = inconclusive; . = no result given. Only some compounds are listed: those with a hit (about 4.4% of all), similar ones and a draw of the others. Unless noted, no stated cut-off is given here; in the data, active means activation above about 30%; inactive means the rest.

SMILES	D1 agonist	D1 antag	TRHR PAM	USP1 inh	TRHR ag	D1 PAM
O=C(Nc1cccc2ncccc12)c1ccc(F)cc1	3.7	1.1	-5.8	-1.3%	1.3	-9.7
Cc1ccsc1C1Nc2ccc3ncccc3c2C2=C1C(=O)CC(C)(C)C2 (configuration not stated)	4.7	-5.5	11.7	-16.5%	0.1	6.6
CNC(=S)N1N=C(c2ccc(C)cc2)CC1c1ccc(N(C)C)cc1 (configuration not stated)	36.5*	-9.7	-0.2	-21.9%	-0.3	0.6
CCn1c(=N)n(CCOc2ccc(Br)cc2)c2ccccc21	88.6*	-25.8	11.8	-6.8%	3.3	4.0
CC(O)[C@H]1CC[C@H]2[C@@H]3CC[C@H]4C[C@H](O)CC[C@]4(C)[C@H]3[C@H](O)C[C@]12C (some centres not stated)	71.7*	-50.1*	-3.6	13.4%	-0.8	-2.8
CC(C)c1ccc2c(c1)-c1ccccc1S(=O)(=O)N2CC(=O)N1CCCCC1	2.1	-0.6	-7.3	-19.0%	-0.1	-0.9
Cc1ccc(-c2c(C)n3c4c(=O)n(C)c(=O)n(C)c4nc3n2-c2cccc(O)c2)cc1	-0.3	9.0	-4.2	-9.2%	-0.5	-3.5
CCOC(=O)Nc1ccc2c(c1)N(CCCN(C)C)c1ccccc1CC2	38.1*	-3.0	-9.8	-5.2%	2.3	-10.2
CC1CC(C)CN(C(=O)COC(=O)c2ccc3ccccc3n2)C1 (configuration not stated)	7.6	-37.4*	6.0	-1.3%	0.2	-1.5
Cc1cccc(C(=O)NCCc2csc(C)n2)c1	-1.3	-85.4*	12.4	-21.5%	-0.1	-9.1
Cc1ccsc1/C=C/C1=Cc2c(sc(NC(=O)CSc3n[nH]c(N)n3)c2C#N)C(C)(C)C1	33.5*	148.7	17.8	-16.0%	11.7	97.9*
O=C(CSc1nc2ccccc2nc1Cc1ccc(Cl)cc1)N1CCc2ccccc21	1.2	4.4	2.3	-10.6%	0.7	-0.1
CC(C)(C)n1ncc2c(=O)n(CC(=O)N3CCCC3)cnc21	6.8	3.7	2.8	-11.1%	0.8	-1.7
O=[N+]([O-])c1ccc2ncnc(N3CCN(Cc4ccc5c(c4)OCO5)CC3)c2c1	4.1	-10.3	0.8	-9.1%	-0.2	-2.0
CCOc1ccc(CNC(=O)CN2N=C(c3ccccc3)CCC2=O)cc1OC	-3.5	14.1	4.1	8.2%	0.0	-0.9
CCCC(=O)Nc1nc(C)c(C(C)=O)s1	0.9	-2.8	-3.8	-22.6%	-0.6	-1.1
NC(=O)c1ccc(-n2nnnc2SCC(=O)Nc2ccccc2)cc1	2.0	-12.7	6.3	-18.1%	-3.1	-1.7
C/C(=N\NC(N)=O)C1(C)CCCCC1	0.6	-3.3	35.4*	-8.2%	0.2	2.9
Cc1ncc(CO)c(CNc2ccc(Oc3ccccc3)cc2)c1O	10.4	-37.0*	-5.4	-7.8%	0.1	-8.3
Cc1cc(C)cc(NC(=O)C2CCCN2S(=O)(=O)c2cccc3nsnc23)c1 (configuration not stated)	0.0	-8.5	3.6	?	1.0	-1.2
O=C(Nc1ccc(N2CCOCC2)cc1)c1ccc(Br)o1	1.0	-6.3	-3.9	-20.8%	0.3	-7.3
O=C(Cc1cccc2ccccc12)NCC(=O)Nc1ccccc1F	0.7	-51.2*	12.7	-16.1%	0.0	-3.0
CCOc1ccc(CNC(=O)c2cc3ccccn3n2)cc1OC	3.3	-2.6	10.4	?	-0.2	0.6
Cc1ccnc(NS(=O)(=O)c2ccc(N3C(=O)Nc4ccccc4N3O)cc2)c1	2.7	12.3	1.6	2.8%	0.0	-4.8
CC(/C=N/NC(=O)c1ccccc1F)=C\c1ccccc1	-1.4	-35.2*	-2.5	-10.5%	-0.9	-12.0
SMILES	D1 agonist	D1 antag	TRHR PAM	USP1 inh	TRHR ag	D1 PAM
COc1ccc(OC)c(CNc2ncc(-c3ccc(F)cc3)n2C)c1	5.4	-55.0*	-1.7	-12.4%	-1.3	-13.1
COC(=O)c1ccc(CSc2nc3ccc(S(N)(=O)=O)cc3[nH]2)cc1	0.5	-1.0	36.3*	-12.7%	1.0	-6.2
CCCCCCCCCCOC(=O)Cn1c(COc2cccc(C)c2)[n+](C)c2ccccc21	116.0*	-18.9	-6.1	-17.5%	0.1	7.5
Cc1ccc(OCC(=O)N(C)CC(=O)N(CC(C)C)c2c(N)n(CC(C)C)c(=O)[nH]c2=O)c(C)c1	1.2	-31.0*	-2.7	1.9%	-0.3	-2.9
CCn1c2c(c(C)cc1=O)C(=O)CC(C)(C)C2	0.4	-8.2	33.7*	-7.5%	0.3	-5.7
CCC(C(=O)NC1CCCCC1)n1nc(C)c2sc3ccccc3c2c1=O (configuration not stated)	1.2	-17.1	-1.5	?	0.3	0.1
Cc1ccc(C)c(Cn2nnc(C(=O)Nc3ccc4c(c3)OCCO4)c2N)c1	50.0*	-4.2	7.3	-10.7%	7.8	5.6
COc1ccc(-n2c(=O)c3c4c(sc3n3c(SC(C)C)nnc23)COC(C(C)C)C4)cc1 (configuration not stated)	-0.6	2.1	-3.2	?	0.0	-2.3
O=C(/C=C/c1cn(-c2ccccc2)nc1-c1ccccc1)Nc1ccc(C(=O)O)cc1	0.0	12.5	-3.1	-19.5%	-0.1	-0.5
Cc1noc(C)c1CN(C(=S)NC(C)C)c1ccccc1	3.1	-32.3*	5.7	-0.1%	-0.2	-4.7
COc1ccc(NC(=O)c2ccco2)cc1NC(=O)COc1ccccc1	3.0	-7.4	2.5	-11.8%	-0.2	-0.7
CCn1c(=O)n(CC)c2cc(N3CCCCC3)c(NC(=O)Nc3cc(Cl)ccc3OC)cc21	0.7	2.9	-1.3	-10.1%	0.2	-1.6
CCCNC(=O)C1CCC(Cn2c(=O)c3sccc3n(CC(=O)N3CCC(C)CC3)c2=O)CC1 (configuration not stated)	0.4	-2.7	9.4	-12.2%	0.2	0.8
O=C(Nc1cc2c3c(c1)CC(=O)N3CCC2)c1ccccc1Br	0.1	0.8	33.9*	-19.3%	0.1	-7.7
CCOC(=O)C1=C(c2ccccc2)N=c2s/c(=C\c3ccc(O)cc3)c(=O)n2C1c1cccs1 (configuration not stated)	31.4*	4.7	1.6	28.2µM*	22.8	1.8
CN(C)S(=O)(=O)c1cccc(N=C2NN=C(c3ccccc3)CS2)c1	1.1	-6.7	-1.2	?	0.1	1.2
O=C(CSc1cccc[n+]1[O-])NCC1CCCCC1	0.2	-69.3*	-2.3	1.3%	-0.9	1.4
O=C(COC(=O)CC1CCCC1)Nc1cccc(F)c1	0.5	-30.6*	-0.6	-1.7%	0.3	1.6
CCc1ccc(OCc2cc(=O)n3cc(C)sc3n2)cc1	1.3	2.0	-7.6	-22.8%	-1.3	-4.0
